# The list is not random: actives were taken first. Their share in the collection is about 4.7%.
# TRHR enhancer: allosteric enhancers of human TRH receptor. P34981. TRHR cells, fluo-8 calcium fluorescence, EC20 TRH enhancement. enhancement, % at 2 µM. actives 0.66% (n = 360,000); in the data active = enhancement above about 30%; note: 0% is about no effect
# Target sequence (P34981 whole entry, looked up): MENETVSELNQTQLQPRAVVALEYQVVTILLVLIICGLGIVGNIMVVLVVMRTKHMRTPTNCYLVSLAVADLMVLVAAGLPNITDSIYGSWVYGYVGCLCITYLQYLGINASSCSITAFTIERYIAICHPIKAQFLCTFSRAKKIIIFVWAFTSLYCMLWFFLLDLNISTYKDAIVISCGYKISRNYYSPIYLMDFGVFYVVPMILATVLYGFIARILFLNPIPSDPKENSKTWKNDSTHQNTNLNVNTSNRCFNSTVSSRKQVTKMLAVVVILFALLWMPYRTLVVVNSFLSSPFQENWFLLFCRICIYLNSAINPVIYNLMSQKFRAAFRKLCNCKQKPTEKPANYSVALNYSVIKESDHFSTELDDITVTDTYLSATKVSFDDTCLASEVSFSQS
#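 TRHR-expressing cells loaded with fluo-8 calcium dye were read kinetically (ex 480/em 530) during compound addition, then stimulated with an EC20 of TRH (10 nM final). Enhancement of the Gq-mediated intracellular calcium response was scored.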
# D1 PAM: potentiators of human D1 dopamine receptor; P21728; HEK293 TREx D1 cells, calcium flux, dopamine EC20 potentiation; potentiation, % at 10 µM; actives 0.036% (n = 360,000); in the data active = potentiation above about 30%; note: 0% is about no effect
# D1 antag: blocks dopamine activation of the human D1 receptor | P21728 | HEK293 TREx D1 cells, calcium flux, dopamine EC80; active compounds read low | activity change, negative = inhibition, % at 10 µM | actives 3.2% (n = 360,000) | AID 504652; in the data active = activity change below about -30%; note: % is set by controls: 0 for no effect and ±100 for the full control effect
#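 Antagonism measured as reduced calcium response to an EC80 dopamine addition following 180 s compound pre-read; cells were inducible HEK293 Trex D1 plated overnight at 30 C, read kinetically at 1 cycle/sec.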
# TRHR ag: activates the human TRH receptor | P34981 | activation, % at 2 µM | TRHR cells, calcium flux fluo-8, FDSS agonist mode | actives 0.18% (n = 360,000); note: 0% is about no effect
#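 Steps: seed TRHR cells overnight; add fluo-8 no-wash Ca dye, RT 30 min–1.5 h; record 10 s baseline; pin-transfer compounds; monitor fluorescence 1 cycle/s for the agonist window. Calcium increases flag candidate agonists.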
# D1 ag: agonists of human D1 dopamine receptor; AID 504660; actives 1% (n = 360,000); P21728; activation, % at 2 µM; HEK293 T-REx D1 cells, calcium flux, agonist mode; note: 0% is about no effect
#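 Tetracycline-induced HEK293 TREx D1 cells, force-coupled to calcium signalling, were dye-loaded with a no-wash calcium kit. Compound was pin-added after a 10 s baseline. Fluorescence was read kinetically at 1 cycle/s for 180 s, with calcium rises flagged as agonism.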
# An asterisk follows results filed as active; / = not tested or not shown; ! = a repeat was not active. Cut-off read from the data, not from the text of the source, unless noted: active = activation above about 30%; inactive = the rest.
SMILES,TRHR enhancer,D1 PAM,D1 antag,TRHR ag,D1 ag
CCN1CCc2c(sc(-n3cccc3)c2C(CCC(C)C)NC(=O)NCCC(=O)OC)C1 (stereo not given),-7.9,1.4,-4.8,7.4,13.1
O=C(O)CN1C(=O)NC2NC(=O)NC21 (stereo not given),0.5,-5.7,5.6,0.4,0.3
CCCCN1C(=O)C(=O)N(CC(=O)Nc2ccccc2C(=O)OCC)C1=O,-0.4,0.3,11.1,-0.1,7.4
COc1cc(NC(=O)Cn2nc(C(F)(F)F)c(Br)c2C)cc([N+](=O)[O-])c1,-4.4,-1.6,-34.1*,-0.1,21.6
O=C(CCn1ccc2cc(S(=O)(=O)N3CCCC3)ccc21)NCc1ccccc1Cl,-4.4,-2.1,-14.8,0.4,7.0
C/C(=N\NC(=O)c1ccccc1)C1C2C=CC(C2)C1(C)C (stereo not given),-2.9,-2.9,-0.1,0.4,0.1
COC(=O)c1cc(S(=O)(=O)Nc2nn(C)c3ccccc23)oc1C,0.3,-5.7,-4.4,0.1,-0.4
COc1ccc(N2CC(C(=O)OCC(=O)Nc3cccc(C)c3)CC2=O)cc1 (stereo not given),10.9,8.4,-30.5*,-0.3,1.7
COc1ccc(OCCCn2cc(/C=C3/C(=N)N4C=C(C)SC4=NC3=O)c3ccccc32)cc1,-4.2,1.1,25.4,0.0,3.3
CCN(Cc1cccs1)C(=O)CN1C(=O)NC(c2ccccc2)(c2ccccc2)C1=O,35.5*,-0.4,-2.8,0.6,1.0
COc1ccc(Cc2nc3ccc(C(=O)N(C)CCCN4CCOCC4)cc3o2)cc1,-2.4,-3.0,-49.5*,0.5,3.7
CCN(CC)CCCN(Cc1cc2cc3c(cc2[nH]c1=O)OCCO3)C(=O)Nc1ccc(F)cc1,32.0*,-2.2,22.7,-0.8,1.7
Cc1ccc(-c2nc3scc(CCNS(=O)(=O)c4c(C)noc4C)n3n2)cc1,9.1,-1.9,/,-0.6,32.2*
S=C(Nc1cc(Cl)cc(Cl)c1)NC1CCN(Cc2ccccc2)CC1,-5.1,0.8,-15.3,2.2,18.7
O=S(=O)([O-])CCC[n+]1c(/C=C\Nc2ccccc2)oc2ccc(-c3ccccc3)cc21,27.1,-0.8,-3.4,118.3*,122.6*
CCc1nn2c(=O)cc(COC(=O)c3cccc(NC(=O)CCc4ccccc4)c3)nc2s1,-4.2,-0.4,3.4,-0.4,-2.0
O=C(CCc1nc2ccccc2c(=O)[nH]1)OCc1ccc(-c2ccccc2)cc1,11.6,-3.0,-38.9*,0.5,2.9
Cc1ccc2nc(N(CCCN(C)C)C(=O)c3ccc(Br)s3)sc2c1,3.0,-2.6,-2.5,2.1,41.3*!
COC(=O)c1[nH]c2ccc(Br)cc2c1NC(=O)CN1CCCCC1CCO (stereo not given),-4.7,-3.6,-40.6*,0.1,0.5
COc1cc(C)c(NC(=O)Cc2ccsc2)cc1OC,3.1,-7.1,-12.8,-0.5,5.6
O=S(=O)(NCCc1csc2nc(-c3ccc(F)cc3)nn12)c1ccc2c(c1)OCCO2,6.3,-1.2,/,-0.6,22.9
O=C(NCCNC(=O)c1ccccn1)c1ccc(-c2ccccc2)cc1,4.7,-2.3,18.6,-0.6,15.6
COc1ccc(N(CC(=O)N2CCOCC2)S(C)(=O)=O)cc1Cl,-17.8,-4.1,-6.2,0.4,4.8
NC(N)=Nc1nc(C2COc3ccccc3O2)cs1 (stereo not given),-6.7,-9.2,-30.6*,0.5,10.4
O=c1cc(NS(=O)(=O)c2ccccc2)nc(SCc2ccc(Cl)cc2)[nH]1,2.9,-6.0,-35.9*,-0.5,18.0
SMILES,TRHR enhancer,D1 PAM,D1 antag,TRHR ag,D1 ag
COc1ccc(N(C(=O)c2snc(C(N)=O)c2N)C(C(=O)NC2CCCC2)c2cc(OC)ccc2OC)cc1 (stereo not given),4.5,0.0,-8.8,-0.3,-0.1
Cc1c(NC(=O)c2cc(-n3cnnc3)ccc2Cl)cccc1-c1nc2ccccc2o1,4.1,-23.2,-44.1*,-0.4,-0.4
CC(C)OCCCN1C(=O)c2[nH]nc(-c3ccccc3O)c2C1c1ccccc1F (stereo not given),5.3,2.5,7.4,-0.1,2.6
O=C(N1CCOCC1)N1CCc2ccccc21,4.1,1.1,14.0,0.2,9.5
COc1ccc(CNC(=O)c2ccc(Cn3cc(Br)cn3)o2)cc1,-4.6,-4.8,-2.5,-1.6,3.3
N#C/C(=C\Nc1ccc2c(c1)OCCO2)c1nc(-c2ccccc2)cs1,2.3,-7.5,-41.8*,-0.2,0.2
CNS(=O)(=O)c1ccc(Oc2ccc(S(=O)(=O)NC)cc2)cc1,-3.0,-5.7,-44.2*,1.4,8.0
Cc1ccc(CSCCC(=O)N2CCN(c3ccc(F)cc3)CC2)cc1,0.5,-0.5,-6.1,-0.9,-4.3
CCN1C(=O)c2cccc3c(N)ccc(c23)C1=O,60.1*,3.8,-22.5,283.7*,231.3*
Cc1nnc(NC(=O)CSc2nnc(Cc3cccn3C)n2-c2ccccc2)s1,39.3*,-8.8,10.2,0.2,2.9
Cc1ccccc1OCC(=O)N(Cc1cccs1)C1CCS(=O)(=O)C1 (stereo not given),23.7,-4.9,-5.8,-0.2,1.9
CCc1c(C(=O)NCc2ccccc2Cl)[nH]c(C)c1C(C)=O,-0.7,-15.0,-16.6,0.3,9.1
CN1CCN(c2ccc(S(=O)(=O)N3CCCCC3)cc2NC(=O)Cc2ccc(Cl)cc2)CC1,-12.9,5.3,-14.2,11.7,91.3*
CCOc1ccc(C(=O)Nc2cccc(-c3nc4cc(Cl)cc(Cl)c4o3)c2)cc1,34.9*,-2.3,6.3,-0.5,-0.5
COc1ccc2[nH]c3c(c2c1)CCN1C(=O)N([C@@H](C)C(=O)NCCc2ccc(F)cc2)C(=O)[C@]31C,2.9,-6.5,-85.2*,-0.8,1.0
COCCCNCCCOc1ccc(C(C)(C)c2ccccc2)cc1,6.0,-0.2,12.5,0.0,8.5
Cc1ccc2c(c1)N(Cc1ccncc1)C(=O)C(C)O2 (stereo not given),-0.3,-10.1,-34.1*,0.1,2.4
CCCC1O[C@@H]2C[C@H]3[C@@H]4CCC5=CC(=O)C=C[C@]5(C)[C@H]4[C@@H](O)C[C@]3(C)[C@]2(C(=O)CO)O1 (stereo not given in full),33.3*,-5.2,-23.3,0.6,2.0
COc1cccc(-n2c(=O)c3c4c(sc3n(Cc3ccc(F)cc3Cl)c2=O)CCCC4)c1,2.1,0.8,0.7,-1.6,4.8
COc1ccc(NC(=O)C2CCN(c3cnccn3)CC2)cc1Cl,-6.0,-5.7,-58.0*!,0.3,5.0
O=C(C1CCCN(S(=O)(=O)c2cccc3cccnc23)C1)N1CCN(c2ccc(F)cc2)CC1 (stereo not given),-1.6,-2.6,-36.4*,-0.8,1.0
Cc1[nH]c2ccccc2c1/C=N/NC(=O)c1ccccc1,-10.6,0.8,-0.9,-2.1,0.7
COC1=C/C(=C/c2c(N)n3nc(CC(=O)N4CCCCC4)sc3nc2=O)C=CC1=O,2.5,-5.0,-4.0,23.0,21.6
CCCc1nc(SC)[nH]c(=O)c1C,34.2*,-1.1,-2.6,0.3,0.5
COC(=O)c1cn(C(=O)c2cc(OC)c(OC)c(OC)c2)c2ccccc12,-3.1,0.1,10.2,-1.5,1.1
Cc1csc(Nc2nc(N)c(C(=O)Nc3ccccc3)o2)n1,24.2,1.9,15.2,-0.4,-0.5
